{"source": "PubChem BioAssay", "note": "Calls of active or inactive are those of the source.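 The calls were made as follows: active = inhibition above 20% together with a positive visual image hit; inconclusive = visual image hit but inhibition not above 20%; inactive = no visual image hit.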"}
{"assay": "inhibitors of TNFa-induced NFkB p65 translocation, primary screen, imaging, HUVEC, MLSMR starter and 10KST1 sets (AID 438);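 also: compound added about 3h40 before a 20 min TNFalpha stimulation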;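 as to inhibition: signal is the nuclear over cytoplasmic p65 intensity ratio per well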", "conditions": "HUVEC TNFa-induced p65 nuclear translocation; cell count: measured here: nuclei count (cytotoxicity indicator), at 2.08 µM; inhibition: at 2 µM, stronger effect = higher value, 0% TNFa-plus-vehicle, 100% no-TNFa wells"}
{"smiles": "COc1ccccc1NC(=O)C1=C(C)Nc2nnnn2C1c1ccccc1OC", "note": "(stereo not given)", "inhibition": "-0.5% (inactive)", "cell count": 453}
{"smiles": "CC(=O)NCCc1nc2ccccc2[nH]1", "cell count": 736, "inhibition": "-4.3% (inactive)"}
{"smiles": "S=C(c1ccc(-c2cc(Cl)ccc2Cl)o1)N1CCOCC1", "inhibition": "-10.4% (inactive)", "cell count": 365}
{"smiles": "COc1ccc(Cl)cc1-c1n[nH]c(=S)o1", "cell count": 546, "inhibition": "8.2% (inactive)"}
{"smiles": "O=c1[nH]c(SCc2ccccc2Cl)nc2c1CCCC2", "inhibition": "-14.3% (inactive)", "cell count": 447}
{"smiles": "CSc1nc(C)cc(OCC(=O)N2CCOCC2)n1", "cell count": 262, "inhibition": "-7.5% (inactive)"}
{"smiles": "CCOc1ccc(N(CC(=O)NC2CCCCC2)S(=O)(=O)c2c(C)noc2C)cc1", "cell count": 710, "inhibition": "-2.8% (inactive)"}
{"smiles": "Oc1ccccc1-c1nnc(COc2ccc(Cl)cc2Cl)o1", "cell count": 766, "inhibition": "-8.5% (inactive)"}
{"smiles": "CC(=O)NC(C)c1nc2ccccc2n1C(C)C", "note": "(stereo not given)", "inhibition": "11.5% (inactive)", "cell count": 588}
{"smiles": "CC1CCCCC1NC(=O)CCCc1nc2ccccc2c(=O)[nH]1", "note": "(stereo not given)", "cell count": 364, "inhibition": "-2.1% (inactive)"}
{"smiles": "c1ccc(-n2ncc3c(N4CCCCC4)ncnc32)cc1", "inhibition": "-3.9% (inactive)", "cell count": 655}
{"smiles": "c1cc(CNc2ccc3c(c2)OCO3)ccn1", "inhibition": "-3.9% (inactive)", "cell count": 240}
{"smiles": "O=C(CCn1c(=O)oc2ccccc21)N1CCCCCC1", "inhibition": "-23.3% (inactive)", "cell count": 776}
{"smiles": "COc1ccccc1C(=O)N1CCN(C(=O)c2ccncc2)CC1", "inhibition": "7.8% (inactive)", "cell count": 252}
{"smiles": "O=C(NC1CCCC1)C1CCCN(S(=O)(=O)c2cccc3cccnc23)C1", "note": "(stereo not given)", "inhibition": "6.6% (inactive)", "cell count": 617}
{"smiles": "N#Cc1c(-c2ccccc2)nc(N2CCCCCC2)[nH]c1=O", "inhibition": "-6.1% (inactive)", "cell count": 379}
{"smiles": "O=C(NC1CCCCC1)n1c(=O)oc2ccc(Cl)cc21", "cell count": 666, "inhibition": "13.9% (inactive)"}
{"smiles": "O=C(Nc1ccccc1N1CCOCC1)c1ccc2ccccc2n1", "cell count": 589, "inhibition": "-21.6% (inactive)"}
{"smiles": "O=C(Nc1ccc(F)cc1)N(CCCN1CCOCC1)Cc1cc2cc3c(cc2[nH]c1=O)OCO3", "cell count": 633, "inhibition": "-3% (inactive)"}
{"smiles": "COc1c(S(=O)(=O)n2nc(C)cc2C)ccc(Cl)c1Cl", "cell count": 536, "inhibition": "11.4% (inactive)"}
{"smiles": "CCn1c(SCC(=O)Nc2ccc(Cl)cc2)nnc1C1CC1", "cell count": 811, "inhibition": "1.7% (inactive)"}
{"smiles": "COc1cc2cc(C(c3nnnn3C3CCCC3)N(C)C3CCCCC3)c(=O)[nH]c2cc1OC", "note": "(stereo not given)", "inhibition": "-13.2% (inactive)", "cell count": 537}
{"smiles": "COc1ccccc1OCCOCCn1cnc2ccccc2c1=O", "inhibition": "-2.8% (inactive)", "cell count": 561}
{"smiles": "Cc1cccnc1NC(=O)CCCN1C(=O)c2ccccc2C1=O", "inhibition": "1.7% (inactive)", "cell count": 366}
{"smiles": "CCC1CCCCN1C(=O)C1CC(c2cc(Cl)c(OC)cc2OC)=NO1", "note": "(stereo not given)", "cell count": 411, "inhibition": "6.8% (inactive)"}
{"smiles": "CCOCCCNC(=O)C1CCC(CNS(=O)(=O)c2cccc3nsnc23)CC1", "note": "(stereo not given)", "inhibition": "6.8% (inactive)", "cell count": 808}
{"smiles": "C=CCn1c(SCC(=O)NCC2CCCO2)nc2scc(-c3ccco3)c2c1=O", "note": "(stereo not given)", "inhibition": "-10.3% (inactive)", "cell count": 557}
{"smiles": "CC1=C(C)CC2C(=O)N(c3cccc4ccccc34)C(=O)C2C1", "note": "(stereo not given)", "cell count": 705, "inhibition": "-2.3% (inactive)"}
{"smiles": "O=C(O)c1ccc(-c2ccc(O)c(F)c2)cc1", "inhibition": "1.3% (inactive)", "cell count": 677}
{"smiles": "COC(=O)c1ccccc1NC(=O)N1CCCC1", "cell count": 380, "inhibition": "-0.9% (inactive)"}
{"smiles": "Cc1ccc(-n2c(Cn3cnc4ccccc43)nnc2SCC(=O)O)cc1", "inhibition": "-9.8% (inactive)", "cell count": 610}
{"smiles": "Cc1ccc2c(c1C)NC(=O)C2(O)CC(=O)c1ccc2c(c1)OCO2", "note": "(stereo not given)", "inhibition": "0.6% (inactive)", "cell count": 788}
{"smiles": "CC1=C(C(=O)Nc2cccnc2)C(c2ccc(C(C)C)cc2)n2ncnc2N1", "note": "(stereo not given)", "inhibition": "-12.8% (inactive)", "cell count": 712}
{"smiles": "c1ccc(CCn2nnnc2CN2CCN(C3CCCC3)CC2)cc1", "inhibition": "-15.4% (inactive)", "cell count": 290}
{"smiles": "CN(C(=O)c1ccccc1Cl)c1ccccc1", "cell count": 611, "inhibition": "-2.4% (inactive)"}
{"smiles": "O=S(=O)(c1ccc(-c2csc(-c3cccnc3)n2)cc1)N1CCCCC1", "inhibition": "-1.7% (inactive)", "cell count": 372}
{"smiles": "O=C(c1cnn2c(C(F)(F)F)cc(-c3ccco3)nc12)N1CCc2ccccc2C1", "cell count": 516, "inhibition": "2% (inactive)"}
{"smiles": "COc1ccc(CCNc2oc(COc3ccccc3Cl)nc2C#N)cc1OC", "inhibition": "0.3% (inactive)", "cell count": 643}
{"smiles": "Cc1ccc(-c2nnc(N(C)C(=O)c3ccccn3)s2)cn1", "inhibition": "6.8% (inactive)", "cell count": 500}
{"smiles": "Cn1c(=O)c2c(-c3ccccc3)n(CCCN3CCOCC3)cc2n(C)c1=O", "cell count": 953, "inhibition": "7.9% (inactive)"}
